Measured values as given in ChEMBL document CHEMBL1157539, “Thousands of chemical starting points for antimalarial lead identification” (Nature, 2010).

Experiments:
Assay type in all cases: functional
[1] = system: Plasmodium falciparum; assay: GSK_TCMDC: Inhibition of Plasmodium falciparum 3D7 in whole red blood cells, using parasite LDH activity as an index of growth. Test compounds present at 2uM
[2] = system: Plasmodium falciparum; assay: GSK_TCMDC: Inhibition of Plasmodium falciparum Dd2 in whole red blood cells, using parasite LDH activity as an index of growth. Test compounds present at 2uM
[3] = system: HepG2; assay: GSK_TCMDC: Percent inhibition of human HepG2 cell line. Test compounds present at 10uM.

Structure (SMILES) | Inhibition [1] [%] | Inhibition [2] [%] | Inhibition [3] [%]
CCc1cccc(NC(=O)/C=C/c2ccc3c(c2)CN(C)CC3)c1 | 94 | 91 | 8
OC(COc1ccccc1-c1nc2ccccc2o1)CN1CCCN(CCc2ccccc2)CC1 (stereo not given) | 97 | 2 | 39
CCOC(=O)c1ccc(NC(=O)Nc2cccc(-c3ccc(-c4nc5ccccc5[nH]4)cc3)c2)cc1 | 100 | 86 | 54
CN1CCN(CCCN(Cc2cccc(-c3cccc(CNC4CCCC4)c3)c2)C(=O)CCC2CCCC2)CC1.O=C(O)C(F)(F)F | 100 | 96 | 35
O=C(Nc1cccc(CN2CCCN(Cc3ccc(O)cc3)CC2)c1)c1cccc(F)c1.O=C(O)C(F)(F)F | 92 | 4 | 22
COc1ccc(C(=O)Nc2ccc(-c3nc4cc(C)ccc4[nH]3)cc2)cc1OC | 100 | 38 | 70
CC(C)CCNCc1c(O)ccc2ccccc12 | 95 | 51 | 9
CC(C)Cc1cn(-c2nc(-c3nc4ccccc4[nH]3)cs2)c2ccncc12.Cl | 100 | 99 | 34
O=c1cc(NCCCNCc2cc(C(F)(F)F)ccc2Cl)[nH]c2ccccc12 | 90 | 20 | 25
CN1CCN(Cc2nc(-c3ccc4c(Nc5ccc(Oc6ccccc6)cc5)ccnc4c3)cs2)CC1 | 100 | 99 | 15
O=C(O)C(F)(F)F.c1cc(CN2CCN(c3ccncc3)CC2)cc(-c2ccc(-c3nc4ccccc4[nH]3)cc2)c1 | 100 | 100 | 60
Cc1noc(-c2ccc3c(c2)CCN(CCC2CCC(NC(=O)c4cc5ccccc5[nH]4)CC2)CC3)n1.Cl (stereo not given) | 99 | 41 | 21
C[C@H](Nc1c(Nc2ccc3[nH]ccc3c2)c(=O)c1=O)C1CCCCC1 | 96 | 11 | 7
CCNC(=O)N1CCc2ccc(Oc3nc(NCc4ccccc4OC)ncc3C)cc2CC1.O=C(O)C(F)(F)F | 83 | 76 | 0
COCCN(C(=O)Cc1cccs1)C(C(=O)NCc1ccc(OC)cc1)c1ccc(C(C)C)cc1 (stereo not given) | 96 | 59 | 0
OC(CN(Cc1ccccc1)Cc1ccccc1)Cn1c2ccc(Cl)cc2c2cc(Cl)ccc21 (stereo not given) | 89 | 95 | 5
O=C(Nc1ccc(CC(=O)N2CCc3cc(Cl)c(N4CCN(C/C=C/c5ccccc5)CC4)cc32)cc1)Nc1cccc([N+](=O)[O-])c1 | 95 | 27 | 0
COc1ccc(Cl)cc1N1CCN(CCCNC(=O)c2ccc(-c3nc4cc(Cl)c(C)cc4[nH]3)s2)CC1 | 100 | 97 | 0
COc1cc(NC(=O)c2cc3c(C)nn(-c4cccc(C(F)(F)F)c4)c3s2)cc(OC)c1OC | 100 | 50 | 0
N=C(N)c1ccc(C=Cc2ccc(C(=N)N)cc2O)cc1.O=S(=O)(O)CCO | 92 | 80 | 10
CC(C)[C@H](NC(=O)c1ccc(O)c(-c2ccc(Cl)c(Cl)c2)c1)C(=O)NC1CCCCCC1 | 99 | 99 | 0
OC(CNc1ccnc(Nc2cccc(CCN3CCOCC3)c2)n1)c1ccccc1 (stereo not given) | 100 | 14 | 34
COc1ccc2ncc(F)c([C@@H](O)CN3CCC(NCc4cc5c(cn4)OCCO5)CC3)c2c1.Cl | 100 | 98 | 0
CC(=O)Oc1c(C2C=CCCC2)c(OC(C)=O)c2ccccc2c1OC(C)=O (stereo not given) | 95 | 79 | 10
CCOC(=O)[C@H](Cc1cccc2ccccc12)NC(=O)[C@H](CCC(=O)OC(C)(C)C)NC(=O)c1ccc(N(C)Cc2cnc3nc(N)nc(N)c3n2)cc1 | 93 | 96 | 66
O=C(N[C@@H](CC1CCCCC1)C(=O)NC1CCCCC1)c1ccc(O)c(-c2cccc(C(F)(F)F)c2)c1 | 100 | 95 | 0
O=C(Nc1cc(Cl)ccc1O)c1ccc(Oc2ccc(C(=O)Nc3cc(Cl)ccc3O)cc2)cc1 | 97 | 91 | 32
CCC(Cc1cnc2nc(N)nc(N)c2n1)c1ccc(C(=O)N[C@@H](CCC(=O)O)C(=O)O)cc1 (stereo not given in full) [EDATREXATE] | 93 | 98 | 64
CN(C)c1ccc(-c2ccc(C(=O)NC3CCN(Cc4ccc(F)cc4)CC3)s2)cc1.O=C(O)C(F)(F)F | 87 | 19 | 34
CN1CCC(N2CCN(Cc3ccc(-c4ccc(-c5nc6ccccc6[nH]5)s4)cc3)CC2)CC1.O=C(O)C(F)(F)F | 100 | 100 | 62
